Only some compounds are listed: those with a hit (about 2.8% of all), similar ones and a draw of the others.
FXN GAA850 act = frataxin GAA850 promoter activation | 0.56% of 360,000 active | activation, % at 6 µM | HEK293 lucGAA850 FXN promoter luciferase reporter, 24 h; percent of 10 µM SAHA response;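 active = activation above the average of all compounds screened plus 3 SD, cutoff fixed separately per campaign, cut at about 7.5% in these data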;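 note: 0% = DMSO wells and 100% = 10 µM SAHA wells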
Wnt act = Wnt/beta-catenin pathway activation; activation, % at 9.35 µM; AID 743398; Wnt/beta-catenin reporter cell assay, activator, plate reader; 1.2% of 300,000 active; in the data active = activation above about 30%, passing the limit was not always enough; inconclusive = no clear call, values can overlap the other calls;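 note: 0% = neutral control wells and 100% = positive control wells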
esBAF inh = blocks esBAF chromatin remodeling in mouse ES cells; Bmi1-luciferase knock-in reporter, 24 h; 100% = twice the neutral-well signal; reporter increase, % at 12.5 µM; 2% of 350,000 active; AID 602393; in the data active = activation above about 40%; inconclusive = no clear call, values can overlap the other calls;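 note: 0% = median of the plate's neutral control wells and 100% = double that signal; a rise in the Bmi1 reporter signal indicates esBAF inhibition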
MITF TRPM1 HTS = increases MITF-driven TRPM1 promoter luciferase signal. AID 588334. SK-MEL-5 TRPM1-promoter luciferase, 24 h; % of positive control, neutral wells = 0. 0.75% of 300,000 active. activation, % at 12.5 µM;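 active = mean activation of at least 80% with every replicate also reaching 80%; inconclusive = mean reaches 80% but some replicate falls short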;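 note: 0% = neutral control wells and 100% = parthenolide positive control wells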
The depositor's hits bear a star; ? = inconclusive; / = no result shown.

SMILES	FXN GAA850 act	Wnt act	esBAF inh	MITF TRPM1 HTS
Cc1noc(C)c1NC(=O)N[C@H]1CC[C@@H](CC(=O)Nc2ccc(-c3ccccc3)cc2)O[C@H]1CO	/	/	-12.0	/
COCC(=O)Nc1c(C(=O)Nc2ccc3c(c2)OCCO3)oc2ccccc12	7.4	18.2	9.1	91.6*
COc1cccc(-c2cc(C(=O)NC3CCCC3)no2)c1	1.6	/	/	54.1
Cc1c(Cl)cccc1N1C(=O)CC(N(O)c2ccccc2)C1=O (configuration not stated)	-2.0	/	60.4*	/
COc1ccccc1-c1cnc2c(Nc3cccc(OC(F)(F)C(F)F)c3)nccn12	0.4	-0.9	13.6	/
COC(=O)c1ccc(N=NN2CCCCCC2)cc1	7.0	-0.4	/	105.7*
CCOC(=O)c1cnc2c(ccc3ccccc32)c1NCCO	-0.3	-11.9	35.6	11.1
COc1cccc(/C=N/N2CCN(c3ccccc3OC)CC2)c1	3.9	/	?	107.6*
O=C(NCC1CCCO1)c1ccc(/C=N/O)nc1 (configuration not stated)	1.4	-1.0	1.2	/
O=C(CSc1nccn1Cc1ccco1)Nc1ccccc1F	2.9	2.6	14.7	23.4
Cc1cc2nn(-c3ccc(F)cc3)nc2cc1N	3.3	19.3	-13.1	/
CCOC(=O)c1cnc(-c2ccccc2)nc1N	4.6	-0.6	24.0	40.4
C[C@@H]1CN([C@@H](C)CO)C(=O)c2cc(/C=C/c3ccccc3)cnc2O[C@H]1CN(C)C(=O)c1ccc(F)cc1	/	/	2.5	/
c1cc(-c2ccc(N3CCOCC3)cc2)n2ccnc2c1	4.3	26.3	57.1*	/
COc1cccc(NC(=O)N(C)C[C@H]2Oc3cc(-c4ccccc4F)ccc3S(=O)(=O)N([C@H](C)CO)C[C@H]2C)c1	/	/	2.1	/
COc1ccccc1-c1ccc(NC2CCCCC2)nn1	4.5	/	/	83.2*
O=C(Nc1ccccn1)c1c(O)c2cccc3c2n(c1=O)CCC3	0.0	/	64.4*	7.5
CO[C@H]1CN(C)C(=O)c2cc(NC(=O)NC(C)C)ccc2OC[C@@H](C)N(C)C[C@@H]1C	/	/	-2.5	/
COc1cc(NC(=O)c2ccc3nsnc3c2)cc(OC)c1OC	1.4	3.6	0.8	4.9
CN(C)/C=C1\C(=O)N(c2ccc([N+](=O)[O-])cc2)N=C1c1ccccc1	5.7	/	52.6*	36.2
Cc1cc(C)n(-c2nnc(NC34CC5CC(CC(C5)C3)C4)nn2)n1	6.9	/	57.6*	138.4*
Cc1c(C(=O)Nc2nnc(C3CC3)s2)oc2c(Cl)cccc12	2.7	2.2	/	-17.7
O=C(Nc1ccccc1)c1cc(C2CCCN(C(=O)c3cccs3)C2)on1 (configuration not stated)	2.8	34.4*	56.4*	/
S=c1[nH]nc(-c2ccncc2)n1/N=C/C(Cl)=C\c1ccccc1	4.2	31.8*	/	70.9
COc1ccc2oc(C(=O)Nc3nnc(C)s3)c(C)c2c1	2.4	34.4*	-22.2	37.5
SMILES	FXN GAA850 act	Wnt act	esBAF inh	MITF TRPM1 HTS
Cc1noc(C)c1NC(=O)N(C)C[C@H]1OCCCC[C@H](C)Oc2ccc(N(C)C)cc2C(=O)N([C@H](C)CO)C[C@@H]1C	/	/	-3.8	/
O=C(CSc1nc2ccccc2[nH]1)c1ccco1	3.0	/	24.3	59.7
O=[N+]([O-])c1ccc(Nc2ccc(Cl)cc2)nc1	3.9	3.5	/	16.3
CCn1cc(Br)c(C(=O)Nc2sc3c(c2C(N)=O)CCCC3)n1	-0.7	/	7.3	23.0
Clc1ccc(-c2nc(C3CCCCC3)no2)cc1	5.2	70.7*	75.6*	90.6*
O=C(Oc1cc(-c2ccccc2)no1)c1ccc(F)cc1	0.0	-3.6	0.4	/
COc1ccc(/C=C(\NC(=O)c2ccc(OC)cc2)C(=O)Nc2cccc(C(=O)O)c2)cc1	0.9	8.8	46.1*	3.0
Cn1nnnc1SCc1csc(Nc2ccccc2)n1	1.9	/	?	58.4
CCCC#Cc1cnc2c(c1)C(=O)N([C@H](C)CO)C[C@@H](C)[C@H](CN(C)C)O2	/	/	-2.7	/
NC(=O)c1c(NC(=O)c2ccccc2F)sc2c1CCCC2	4.2	-1.1	64.9*	18.1
COc1ccc(NC(=O)N(C)C[C@H]2OCCCC[C@H](C)Oc3ccc(NS(=O)(=O)c4ccc(F)cc4)cc3C(=O)N([C@@H](C)CO)C[C@H]2C)cc1	/	/	-0.5	/
CCN1CCC2(CC1)Oc1c(OC)cccc1C1CC(c3cccnc3)=NN12 (configuration not stated)	-0.2	36.3*	/	/
O=C(Nc1ccccc1)N1CCC(c2ccccc2)C1 (configuration not stated)	3.3	/	21.0	105.5*
Cc1cccc(C)c1NC(=O)c1c[nH]c2ccccc12	1.1	23.0	49.1*	77.4
Cc1cc(Nc2ccccc2)nc(NCc2ccccc2)n1	0.6	8.4	/	-5.1
Cc1ccc(NC(=O)CN2CCCC2c2cccn2C)c(Br)c1 (configuration not stated)	1.6	10.4	16.3	108.7*
Cc1ccc(SCC(=O)c2ccc[nH]2)cc1	1.9	8.2	60.7*	69.9
COc1ccc2cc3cc(C(=O)N4CC(C)CC(C)C4)oc3nc2c1 (configuration not stated)	2.6	/	57.6*	54.6
CO[C@@H]1CN(C)C(=O)c2ccc(NS(C)(=O)=O)cc2OC[C@H](C)N(CC2CCCCC2)C[C@@H]1C	/	/	-0.1	/
CCNC(=O)[C@@H]1[C@@H](CO)[C@@H]2Cn3c(ccc(/C=C/c4ccccc4)c3=O)[C@H]1N2CC	/	/	-3.0	/
COc1ccc(-c2csc(NC(=O)C3=COCCO3)n2)cc1OC	5.4	35.2*	65.5*	73.6
Cc1ccc2[nH]c(C(=O)N3CCCCC3)cc2c1	1.7	12.7	57.9*	44.5
COc1ccc(NC(=O)C2C3C=CC(C3)C2C(=O)O)cc1 (configuration not stated)	0.0	25.6	/	-3.7
COc1ccc(NC(=O)Nc2ccc3c(c2)N(C)C(=O)CS3)cc1OC	-2.8	1.2	-1.4	20.4
Cc1ccc(Nc2cc(C)c3c(O)cccc3n2)cc1C	4.0	0.6	24.8	111.1*
SMILES	FXN GAA850 act	Wnt act	esBAF inh	MITF TRPM1 HTS
NNC(=O)CN1C(c2ccccc2)=Nc2ccc(Br)cc2C1c1ccccc1 (configuration not stated)	0.4	3.4	/	-0.7
NC(=O)NC(=O)COC(=O)c1ccc2noc(-c3ccccc3)c2c1	4.3	1.0	68.2*	36.8
CO[C@@H]1CN(C)C(=O)c2ccc(NS(=O)(=O)c3ccccc3C)cc2OC[C@@H](C)NC[C@@H]1C	/	/	2.5	/
COc1ccc(NC2=Nc3ccccc3CC2)cc1	1.5	39.5*	8.9	91.1*
COc1ccc(CN2C[C@H](O)COC[C@H]3O[C@@H](CC(=O)NCCN4CCCC4)CC[C@@H]32)cc1	/	/	-1.1	/
COc1ccc(C2(CNC(C)=O)CCCC2)cc1OC	1.1	/	-1.0	-17.0
O=C(COc1ccccc1[N+](=O)[O-])N/N=C/c1cccc(OC(=O)c2ccc3c(c2)OCO3)c1	6.3	28.6	/	95.1*
Cc1ccc(/C=N/Nc2nc(Cl)c(Cl)cc2Cl)s1	7.3	71.7*	60.5*	20.5

Screening data (PubChem)
